Only some compounds are listed: those with a hit (about 1.2% of all), similar ones and a draw of the others.
Six1-Eya2 inh – Six1/Eya2 interaction inhibition; Q15475+O00167; AlphaScreen GST-Six1/His-Eya2 binding, biochemical; hits give low values; activity change, % (no concentration beside the values); 360,000 compounds, 0.56% hits; in the data active = activity change below about -65%; inconclusive = mostly about -30% to -63%
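Six1/Eya2 binding was read as AlphaScreen signal after compounds were pinned into GST-Six1 plus His-tagged Eya2 (5X stock 250/500 nM) in pH 8.0 Tris/NaCl/TCEP buffer, beads added, then incubated 1 h, 37 C, dark.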
L3MBTL1 block – L3MBTL1 (human) inhibition | 230,000 compounds, 0.66% hits | Potency, µM (doses to about 57.1 µM), for inactives: top-dose activity, negative = inhibition, usual class: inhibitors | Q9Y468 | AID 485360 | AlphaScreen L3MBTL1–H3K9me1 peptide binding; note: potency is the fitted concentration of half-maximal effect; nearly all actives have a fitted effect of over 60% in size
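AlphaScreen assay: L3MBTL1 (50 nM final) was preincubated 30 min at room temperature with biotinylated H3(1-15)K9me1 peptide (75 nM final), then 30 min with library compounds; streptavidin donor and nickel chelate acceptor beads (10 ug/mL final) added, 30 min dark.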
uPA generation – blocks generation of uPA at the cell surface; cell surface uPA generation assay, qHTS; 330,000 compounds, 0.31% hits; Potency, µM (titrated, usually from 38.3 µM), without a hit: at the highest dose activity change, negative = inhibition, hits mostly inhibitors; AID 540303; active = well fitted inhibition curve with a large enough effect; inconclusive = small, poorly fitted or top-dose-only effect; inactive = no such curve, though single readings can be large or run the other way; tested in mouse RAW 264.7 cells; note: potency is the fitted concentration of half-maximal effect; nearly all actives have a fitted effect of over 55% in size
CtBP-E1A blk – CtBP/E1A binding inhibition; AID 651724; AlphaScreen GST-E1A/His-CtBP binding, 1536-well; hits give low values; activity change, % (concentration not given with the values); 340,000 compounds, 0.49% hits; in the data active = activity change below about -65%; inconclusive = mostly about -30% to -63%
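Steps: dispense buffer (Tris pH 8.0, NaCl 300 mM, TCEP 1 mM, BSA, Tween 20); add 5X protein mix (GST-E1A, His-CtBP, 125 nM each); pin 23 nL compound; 2 h at 37 °C, dark; add 5X beads (50 ug/mL); 1 h; read.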
USP2a block – inhibitors of human ubiquitin-specific protease USP2a | USP2 core, Ub-CHOP2 coupled fluorogenic reporter, 485/531 | 330,000 compounds, 0.01% hits | AID 463254 | Potency, µM (top dose mostly 38.3 µM), for inactives: at the top dose activity change, negative = inhibition, hits mostly inhibitors | O75604;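 note: potency is the fitted concentration of half-maximal effect; plate controls were DMSO wells for no effect and full inhibition by NEM control for full effect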
Target sequence (O75604 whole entry, looked up): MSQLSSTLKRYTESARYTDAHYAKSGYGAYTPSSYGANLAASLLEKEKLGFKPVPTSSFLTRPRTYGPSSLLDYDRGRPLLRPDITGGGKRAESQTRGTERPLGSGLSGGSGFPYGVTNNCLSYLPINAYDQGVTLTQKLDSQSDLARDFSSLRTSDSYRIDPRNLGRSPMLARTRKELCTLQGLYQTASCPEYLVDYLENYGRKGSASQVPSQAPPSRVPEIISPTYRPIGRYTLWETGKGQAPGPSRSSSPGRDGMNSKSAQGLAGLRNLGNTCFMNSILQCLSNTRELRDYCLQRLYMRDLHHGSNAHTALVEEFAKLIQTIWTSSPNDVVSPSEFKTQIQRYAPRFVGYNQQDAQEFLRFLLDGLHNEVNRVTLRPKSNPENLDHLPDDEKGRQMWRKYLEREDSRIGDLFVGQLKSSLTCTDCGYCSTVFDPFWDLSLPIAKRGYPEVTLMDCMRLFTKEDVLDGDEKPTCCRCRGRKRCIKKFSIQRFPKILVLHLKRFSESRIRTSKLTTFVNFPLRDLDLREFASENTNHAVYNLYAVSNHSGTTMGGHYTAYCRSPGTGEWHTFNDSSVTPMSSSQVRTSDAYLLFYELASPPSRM
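Deubiquitinase activity read as fluorescence (485/531 nm) after Ub-CHOP2 cleavage activates the enterokinase reporter on its substrate; USP2 core 10nM, Ub-CHOP2 and substrate 25nM each, 30min compound preincubation then 60min RT; data normalized to NEM, curves fitted.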
Eya2 inh – Eya2 (human) phosphatase inhibition; O00167; recombinant Eya2, OMFP fluorescence dephosphorylation (OMFP is methylfluorescein phosphate); Potency, µM (series often up to 76.9 µM), without a hit: at the top dose activity, negative = inhibition, hits mostly inhibitors; 330,000 compounds, 0.006% hits; note: potency is the fitted concentration of half-maximal effect
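Eya2 (0.2 uM) preincubated 10 min at ambient with compound, then OMFP substrate added at 50 uM; 10 min reaction in 50 mM HEPES pH 7.5, 50 mM NaCl, 5 uM MgCl2, 0.05% BSA, 1 mM DTT. Fluorescence read at Ex 485/Em 525 nm.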
* marks the source's active call; other numbers are inactive results; ? = inconclusive; . = not tested or not shown; ! = not active in a repeat; [ ] = another dose, or the depositor's remark. Unless noted, calls come from the whole dose curve; as a rule, active = well fitted curve in the direction sought with a large enough effect; inconclusive = small, poorly fitted or top-dose-only effect, or another doubt; inactive = no such curve, though single readings can be large; an effect the other way counts as inactive or inconclusive. Unless noted, % is set by controls: 0 for no effect and ±100 for the full control effect.

SMILES | Six1-Eya2 inh | L3MBTL1 block | uPA generation | CtBP-E1A blk | USP2a block | Eya2 inh
Cc1ccc(OCCCC(=O)N(C)CC(=O)Nc2ccccc2Cl)cc1 | 6 | 2% | -2% | 0 | 0% | 0%
O=C1c2ccccc2-c2onc3c(N4CCN(CCO)CC4)cc(N4CCN(C(=O)c5ccco5)CC4)c1c23 | ? | . | 2% | -75* | 15% | 20%
CCc1ccc(S(=O)(=O)/N=C2\C=C(Nc3cccc(C(=O)O)c3)C(=O)c3ccccc32)cc1 | ? | . | -5% | -75* | -3% | -20%
O=c1c(O[C@@H]2O[C@H](CO)C(O)C2O)c(-c2ccc(O)c(O)c2)oc2cc(O)cc(O)c12 (some centres undefined) | -15 | 14µM* | 15% | 1 | 7% | -4%
O=[N+]([O-])c1cc(/C=N/N/C(=N/c2ccccn2)c2ccccn2)ccc1O | -86* | ? | -2% | ? | 0% | 3%
CCN(CC(=O)Nc1c(F)cccc1F)C(=O)/C=C/c1ccc(C)o1 | -8 | -12% | 3% | 0 | 2% | 5%
O=C(Nc1nccs1)c1nc[nH]c1C(=O)N1CCN(c2ccccc2)CC1 | -78* | ? | 7% | -71* | 8% | 9%
O=C(O)C1=CC[C@@H](c2ccc(Cl)cc2)N(S(=O)(=O)c2ccc(Cl)cc2)[C@H]1c1ccc(Br)cc1 | -3 | -5% | 14% | 4 | -14% | -18%
COc1ccc(Cl)cc1C(=O)Nc1ccncc1 | 0 | -3% | 0% | -1 | 2% | 18%
C=CC(=O)NCC1OCCc2ccccc21 (centres undefined) | 5 | 8% | 3% | . | 3% | 1%
CCOC(=O)c1cn(CC(=O)Nc2ccc(OC)cc2OC)nn1 | 3 | . | 10% | . | -5% | 0%
Cc1ccc(CNC(=O)CC(C)S(=O)(=O)c2ccc3c(c2)NC(=O)CS3)o1 (centres undefined) | -5 | . | 3% | -1 | 10% | 11%
Cc1ccc(Cl)cc1NC1=C/C(=N\S(=O)(=O)c2cccs2)c2ccccc2C1=O | -74*! | . | -17% | -78* | 0% | 6%
O=C(Nc1cccc(Br)c1)c1ccc2c(c1)SC1=NS(=O)(=O)CCN12 | 0 | 8% | ? | . | 1% | 11%
COc1ccccc1NC(=O)CSc1n[nH]c(-c2ccco2)n1 | 11 | . | 5% | -2 | . | .
Clc1ccc(OCc2nc(-c3ccccn3)n[nH]2)cc1 | -92* | ? | . | -94* | -6% | 24%
CCc1nnc(N/N=C/c2cc(Br)c(O)cc2O)n1N | -80* | -10% | -10% | -91* | 1% | 5%
CC1(C)CC2CC(C)(CN2S(=O)(=O)c2cccc(C(N)=O)c2)C1 (centres undefined) | 0 | 1% | 15% | . | 2% | 2%
O=C(O)CCSc1nc2ccccc2s1 | 3 | . | 6% | 12 | 1% | 7%
Cc1cccc(N2CCCn3c2nc2c3c(=O)[nH]c(=O)n2C)c1 | -4 | . | -15% | -4 | 5% | -5%
Cc1ccccc1CC1(CO)CCCN(C(=O)Cc2c(F)ccc(F)c2F)C1 (centres undefined) | 9 | -6% | -26% | 0 | 3% | -16%
O=C(O)c1ccc2cccnc2c1O | -16 | 3% | 6% | -16 | -1% | 12%
CCOc1ccc(S(=O)(=O)N2CCCC(C(=O)NCc3ccncc3)C2)cc1Cl (centres undefined) | 0 | . | -3% | -2 | 0% | -5%
Oc1ccc(/C=N/N2CCCCC2)c(O)c1O | -11 | . | 0% | -6 | 2% | 2%
Nc1c2c(=O)[nH]c(O)cc2nn1-c1ccccc1 | 7 | . | 3% | -66* | . | .
SMILES | Six1-Eya2 inh | L3MBTL1 block | uPA generation | CtBP-E1A blk | USP2a block | Eya2 inh
COc1cccc(CNC(=O)c2cc3c(C)nc4ccccc4c3o2)c1 | ? | . | ? | -66* | -2% | 13%
O=C(O)c1cc2ccccc2cn1 | -80* | . | 2% | -84* | . | .
COc1ccc(NC(=O)c2ccc(C)cc2)cc1 | 5 | 0% | 10µM* | . | 0% | 5%
COc1ccc(CCNC(=O)C2CCCN2C(=O)Nc2ccc(Cl)cc2)cc1OC (centres undefined) | -1 | 0% | -5% | -6 | -1% | 13%
CC(=NNC(=S)N1CCC1)c1ccccn1 | -91* | . | -9% | -95* | . | .
O=C(NC1CC1)C1CC(=O)N(c2cccc(Cl)c2)C1 (centres undefined) | -1 | . | 8% | 2 | 2% | 7%
COc1cccc(/C=N/NC(=O)C(=O)NCc2cccnc2)c1O | -89* | ? | -6% | -92* | 1% | 12%
CN(CCc1nc2ccc(Cl)cc2[nH]1)Cc1nc(CC2CC2)no1 | 4 | -13% | -4% | . | 5% | -12%
Cc1cccc(C(=O)OCC(=O)Nc2ccccc2C(=O)NC2CC2)c1 | 3 | 7% | 11% | -17 | 4% | 8%
Cc1cccc(C(=O)N[C@H](C(=O)Nc2nc3ccccc3[nH]2)C(C)C)c1 | 6 | . | 2.8µM* | 9 | 1% | -3%
C=CC[N+]1(CC(=O)NCc2ccc(NC(C)=O)cc2)CCOCC1 | 4 | . | -4% | 1 | 0% | 0%
COc1cccc(/C=N/Nc2ncnc3c2ncn3Cc2ccccc2)c1O | -78* | -1% | -7% | -87* | 3% | 4%
c1ccc2c(CCNc3ncnc4nc[nH]c34)c[nH]c2c1 | -4 | ? | 2.8µM* | 5 | 1% | -2%
COc1ccccc1N1CSC2=C(C#N)C(c3ccc(SC)cc3)CC(=O)N2C1 (centres undefined) | -5 | 22µM* | 7% | -3 | -1% | -2%
Nc1cc(C(=O)OCC(=O)Nc2ccc(N3CCOCC3)cc2)ccc1Cl | -11 | -4% | 7% | -8 | 1% | 0%
O=S(=O)(c1ccc(Cl)cc1)N1CCN(Cc2ccc(O)c3ncccc23)CC1 | -92* | ? | -1% | 2 | -17% | -5%
Cc1ccc(-n2nnc(-c3nccn3C)n2)cc1 | 3 | 0% | 3.2µM* | 3 | -2% | 17%
CCN(CC)c1ccc(/C=C(\C#N)c2ccccn2)cc1 | 69 | 43% | -16% | 26 | 7% | 21%
C/C(=N\NC(=O)c1ccc(Cl)cc1)c1ccccn1 | -90* | ? | -9% | ? | 1% | 9%
O=C(COC(=O)c1ccccc1O)NCc1ccc2c(c1)OCO2 | 5 | 39% | -1% | 3 | -2% | 5%
O=C(N/N=C\c1c(O)ccc2ccccc12)c1ccc(O)cc1 | -65* | -5% | ? | ? | 0% | 4%
